In PubChem BioAssay (EPA / NIEHS):
Records with an inconclusive call do not appear. Calls of active or inactive are those of the source. How the source made its calls: active means hit-call score of the fitted dose curve at least 0.9, where 1 is the maximum; inconclusive means response in the unintended direction; inactive means score below 0.9.

Key:
[1] = Tanguay_ZF_120hpf_SNOU_legacy: (Legacy) Oregon State University Tanguay Lab 120 Hour Post-fertilization zebrafish Assay for Snout Malformation (AID 2283637)
Method in brief: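 Dechorionated zebrafish, individually housed from 6 hpf in covered, sealed wells at 28C with 0.64% DMSO vehicle, were examined at 120 hpf for snout malformation. Responses were binary and analysed positive-direction relative to DMSO.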

[2] = Tanguay_ZF_120hpf_OTIC_legacy: (Legacy) Oregon State University Tanguay Lab 120 Hour Post-fertilization zebrafish Assay for Otic Vesicle Malformation (AID 2283639)
Method in brief: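 Brightfield scoring at 120 hpf, binary present/absent; DMSO negative control, 5uM trimethyltin chloride positive control. Static exposure at 28C, final DMSO 0.64% (vol/vol). Dead embryos not scored for malformation.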

[3] = Tanguay_ZF_120hpf_PE_legacy: (Legacy) Oregon State University Tanguay Lab 120 Hour Post-fertilization zebrafish Assay for Pericardial Edema (AID 2283640);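 on AC50: potency for increased incidence of pericardial edema versus DMSO baseline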
Method in brief: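 Tropical 5D wild-type zebrafish embryos were exposed statically to 120 hpf at 28C, sealed and foil-covered, in 0.64% DMSO final. Pericardial edema was scored present/absent by brightfield microscopy; dead embryos were not scored.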

[4] = Tanguay_ZF_120hpf_BRAI_legacy: (Legacy) Oregon State University Tanguay Lab 120 Hour Post-fertilization zebrafish Assay for Brain Malformation (AID 2283641)
Method in brief: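 Tropical 5D wild-type zebrafish embryos were exposed statically in sealed, foil-covered plates at 28C until 120 hpf, with 0.64% (vol/vol) final DMSO. Brain malformation was scored present/absent by brightfield microscopy, relative to DMSO baseline.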

[5] = Tanguay_ZF_120hpf_PFIN_legacy: (Legacy) Oregon State University Tanguay Lab 120 Hour Post-fertilization zebrafish Assay for Pectoral Fin Malformation (AID 2283648);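 further: each larva judged yes or no for fin defect by brightfield with dead larvae skipped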
Method in brief: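 Scoring of pectoral fin malformation was binary, made at 120 hpf on larvae exposed statically from 6 hpf after enzymatic chorion removal. Activity was fitted upward relative to DMSO controls at 0.64% (vol/vol).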

[6] = Tanguay_ZF_120hpf_CFIN_legacy: (Legacy) Oregon State University Tanguay Lab 120 Hour Post-fertilization zebrafish Assay for Caudal Fin Malformation (AID 2283649)
Method in brief: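 Tropical 5D wild-type embryos, dechorionated with pronase at 4 hpf, were placed singly in wells at 6 hpf and statically exposed to compound at 28C until 120 hpf (0.64% DMSO). Caudal fin malformation was scored present/absent by brightfield microscopy.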

[7] = Tanguay_ZF_120hpf_PIG_legacy: (Legacy) Oregon State University Tanguay Lab 120 Hour Post-fertilization zebrafish Assay for Pigmentation Malformation (AID 2283650)
Method in brief: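 Endpoint is incidence of abnormal pigmentation at 120 hpf in dechorionated 5D zebrafish exposed singly from 6 hpf at 28C, DMSO vehicle at 0.64%. Embryos dying by 24 or 120 hpf are excluded from scoring.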

[8] = Tanguay_ZF_120hpf_CIRC_legacy: (Legacy) Oregon State University Tanguay Lab 120 Hour Post-fertilization zebrafish Assay for Circulatory Malformation (AID 2283651)
Method in brief: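 Static exposure, 6–120 hpf, 28C, sealed and dark; one dechorionated 5D embryo/well; DMSO 0.64% v/v final. Binary circulation endpoint by brightfield; dead embryos not scored.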

[9] = Tanguay_ZF_120hpf_JAW_legacy: (Legacy) Oregon State University Tanguay Lab 120 Hour Post-fertilization zebrafish Assay for Jaw Malformation (AID 2283638)
Method in brief: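 Tropical 5D wild-type embryos, dechorionated with pronase at 4 hpf, were placed singly per well at 6 hpf and statically exposed at 28C until 120 hpf (0.64% DMSO final). Jaw malformation scored as present/absent by brightfield microscopy at 120 hpf, analyzed relative to DMSO.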

[10] = Tanguay_ZF_120hpf_SOMI_legacy: (Legacy) Oregon State University Tanguay Lab 120 Hour Post-fertilization zebrafish Assay for Somite Malformation (AID 2283647)
Method in brief: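 Tropical 5D wild-type zebrafish embryos, dechorionated with pronase at 4 hpf, were placed singly at 6 hpf and statically exposed until 120 hpf at 28C in 0.64% DMSO. Somite malformation was scored present/absent by brightfield microscopy versus DMSO.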

Measured: AC50

O=C(O)c1ccccc1C(=O)OCc1ccccc1
inactive: [1] | [2] | [3] | [4] | [5] | [6] | [7] | [8]

CCCCOC(=O)CC(CC(=O)OCCCC)(OC(C)=O)C(=O)OCCCC
inactive: [1] | [9] | [2] | [3] | [5] | [7] | [8]

c1ccc2ccccc2c1
inactive: [1] | [9] | [2] | [3] | [10] | [5] | [6] | [7] | [8]

Cc1oc2c(NC(=O)c3c(Cl)cccc3Cl)cccc2c1C(C)(C)O
inactive: [1] | [9] | [2] | [3] | [10] | [5] | [6] | [7] | [8]

Oc1ccc2ccccc2c1
active: [1] 34.8 µM | [2] 47.3 µM | [6] 10.4 µM | [7] 12.9 µM
inactive: [3] | [10] | [5] | [8]

O=C1O[C@H]([C@@H](O)CO)C(O)=C1O
inactive: [1] | [10] | [5] | [6] | [7] | [8]

CC1(C)NC(=O)N(c2ccc([N+](=O)[O-])c(C(F)(F)F)c2)C1=O
inactive: [2] | [3] | [10] | [5] | [6] | [7] | [8]

OCCO
inactive: [1] | [3] | [5] | [6] | [7] | [8]

CCCCCCCCCC(=O)O
inactive: [1] | [3] | [10] | [5] | [6] | [7] | [8]

CC[C@H](NC(=O)c1cc(F)ccc1NS(=O)(=O)c1cccc2cccnc12)c1ccccc1
inactive: [1] | [2] | [3] | [4] | [5] | [6] | [8]

COCC(C)OCC(C)OCC(C)O (configuration not stated)
inactive: [1] | [2] | [3] | [10] | [5] | [6] | [7] | [8]

NCc1cccc(C2CCN(C(=O)c3ccc(C#Cc4ccccc4F)o3)CC2)c1
inactive: [1] | [2] | [3] | [10] | [6] | [7]

Cc1ccc(C(C)C)cc1
inactive: [1] | [2] | [10] | [5] | [6] | [7] | [8]

Cc1c2ccccc2c(C)c2c1ccc1ccccc12
inactive: [1] | [2] | [10] | [5] | [7] | [8]
active: [3] 4.18 µM | [6] 25.8 µM

CCCC(=O)OCCC(C)C
inactive: [1] | [2] | [3] | [10] | [5] | [7] | [8]

O=C1c2ccccc2C(=O)N1CCc1noc(-c2ccc(CN3CCCCCC3)s2)n1
inactive: [1] | [2] | [3] | [10] | [5] | [6] | [7] | [8]

Cc1ccc2oc(CN(Cc3ccccc3)C(=O)Nc3c(F)cc(F)cc3F)c(-c3ccc(Cl)cc3)c2c1
inactive: [1] | [2] | [3] | [10] | [6] | [7] | [8]

C[C@]12CC[C@@H]3c4ccc(O)cc4CC[C@H]3[C@@H]1CCC2=O
inactive: [1] | [2] | [3] | [10] | [5] | [6] | [7]

CC1=CC(=O)/C(=C(/C)O)C(=O)O1
inactive: [2] | [3] | [4] | [5] | [6] | [7] | [8]

CC[C@@H]1C[C@H](N(Cc2cc(C(F)(F)F)cc(C(F)(F)F)c2)C(C)=O)c2cc(C(F)(F)F)ccc2N1C(=O)OC(C)C
inactive: [1] | [2] | [3] | [10] | [5] | [6] | [7] | [8]

CCCCCc1ccc(N)cc1
inactive: [1] | [2] | [3] | [5] | [6] | [7] | [8]

CN(C)c1ccc(C(=C2C=CC(=[N+](C)C)C=C2)c2ccc(N(C)C)cc2)cc1
inactive: [5] | [6] | [7] | [8]

CC(=O)N1CCN(c2ccc(OC[C@H]3CO[C@](Cn4ccnc4)(c4ccc(Cl)cc4Cl)O3)cc2)CC1
inactive: [1] | [2] | [3] | [10] | [6] | [8]

O=C=NCCCCCCN=C=O
inactive: [1] | [2] | [3] | [6] | [8]

CC(C)(C)c1cc(/C=C2\SC(N)=NC2=O)cc(C(C)(C)C)c1O
inactive: [1] | [2] | [3] | [10] | [5] | [6] | [7]

CC(C)(O)c1ccc(CNC(=O)c2cccnc2Oc2ccc3nonc3c2)cc1
inactive: [1] | [2] | [3] | [10] | [5] | [6] | [8]

COc1cccc([C@H](O)C2CCN(CCc3ccc(F)cc3)CC2)c1OC
inactive: [2] | [10] | [6]
active: [1] 45.8 µM | [3] 38.7 µM

O=C(OCCCCCCOC(=O)c1ccccc1)c1ccccc1
inactive: [3] | [10] | [6] | [8]

CCCCCCCCOc1ccc(C(=O)c2ccccc2)c(O)c1
inactive: [1] | [2] | [10] | [5] | [6] | [7]

CCCCCCCCCCCC[N+](C)(C)C
inactive: [1] | [2] | [3] | [10] | [5] | [6] | [7] | [8]

Cc1cccc2ccccc12
inactive: [2] | [3] | [4] | [10] | [5] | [6] | [7] | [8]

Cc1ncc(CO)c(CO)c1O
inactive: [1] | [2] | [3] | [10] | [5] | [6] | [7] | [8]

CCCCCCCCN(C)CCCCCCCC
inactive: [1] | [3] | [4] | [10] | [5] | [6] | [8]

O=CCCCC=O
inactive: [1] | [2] | [3] | [10] | [5] | [6] | [7]

COc1ccc2cc(S(=O)(=O)N[C@H](CC(=O)N[C@H](Cc3ccc(CN4[C@H](C)CCC[C@@H]4C)cc3)C(=O)N(C)C(C)C)c3ccc4c(c3)OCO4)ccc2c1
inactive: [1] | [3] | [5] | [6] | [7] | [8]

c1ccc2n[nH]nc2c1
inactive: [1] | [2] | [3] | [10] | [5] | [6] | [7] | [8]

O=C(Nc1ccc(Cl)cc1)Nc1ccc(Cl)c(Cl)c1
inactive: [1] | [2] | [3] | [10] | [5] | [6] | [7] | [8]

Cc1cc(F)ccc1-c1cc(N2CC[C@@H](O)[C@H]2CO)ncc1N(C)C(=O)C(C)(C)c1cc(C(F)(F)F)cc(C(F)(F)F)c1
inactive: [9] | [2] | [10] | [6] | [7] | [8]

CCCCCCCC[Si](OCC)(OCC)OCC
inactive: [1] | [2] | [4] | [10] | [6] | [7]

c1ccc(C[n+]2cccc3ccccc32)cc1
inactive: [9] | [2] | [3] | [4] | [10] | [5] | [6] | [7] | [8]

CCO[Si](CCCNC(N)=O)(OCC)OCC
inactive: [1] | [2] | [3] | [10] | [5] | [7] | [8]

CC(C)(C)c1csc(-c2cc3cc(OCc4ccccc4CC(=O)O)ccc3o2)n1
inactive: [9] | [2] | [3] | [10] | [5] | [8]
